Laboratory results reported in PubChem BioAssay (Tox21).
Results filed as inconclusive are left out. Values without a mark were called inactive. Activity calls are given as the source filed them. The call rests on the fitted dose curve.

What follows are compounds tested against D(2) dopamine receptor (Homo sapiens) (UniProt P14416) (assay: Dopamine D2 receptor (DRD2) small molecule agonists, cell-based qHTS assay (AID 1963594; further: nearly all actives have a fitted effect of over 35% in size)). Conditions: HEK293-DRD2 cAMP HTRF, agonist mode, 30 min; series mostly up to 92.4 µM; activation: at the top concentration.
D(2) dopamine receptor (Homo sapiens), sequence (P14416 whole entry, looked up): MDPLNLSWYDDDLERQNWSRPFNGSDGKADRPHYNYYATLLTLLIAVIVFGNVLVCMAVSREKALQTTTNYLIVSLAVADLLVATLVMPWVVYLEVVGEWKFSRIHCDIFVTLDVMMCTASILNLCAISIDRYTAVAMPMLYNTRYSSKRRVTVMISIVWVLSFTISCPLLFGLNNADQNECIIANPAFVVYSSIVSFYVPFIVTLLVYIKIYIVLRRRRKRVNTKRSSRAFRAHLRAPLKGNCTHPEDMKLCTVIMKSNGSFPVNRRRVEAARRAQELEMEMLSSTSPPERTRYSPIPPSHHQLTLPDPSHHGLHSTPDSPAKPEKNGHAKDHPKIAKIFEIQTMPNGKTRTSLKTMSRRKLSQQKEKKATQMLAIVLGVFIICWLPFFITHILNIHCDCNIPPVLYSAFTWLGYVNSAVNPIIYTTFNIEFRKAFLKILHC
Excerpt: National Center for Advancing Translational Sciences [NCATS]
Division of Preclinical Innovation [DPI]
U.S. Environmental Protection Agency [EPA]
National Institutes of Environmental Health Sciences [NIEHS]
National Toxicology Program [NTP]
U.S. Food and Drug Administration [FDA]
DRD2 is the D2 subtype of the dopamine receptor, which is coupled to Gi subtype of G protein-coupled receptor. This G protein-coupled receptor inhibits adenylyl cyclase activity. The DRD2-HEK293 cell line stably expressing D2 dopamine receptor can be used for screening agonists and antagonists of interactions between D2 and its ligands. The Hek293-DRD2 cAMP assay is based on HTRF technology. It measures changes of cAMP accumulation in response to Gi coupled GPCR activation or inhibition.
Tox21 Assay Protocol Summary:
DRD2-Hek293 cells were dispensed at 600 cells/3uL/well in 1536-well white plates using a Multidrop Dispenser. After the assay plates were incubated at a 37 C/5% CO2 incubator for 24 h, 1 uL of Ro20-1724 at final concentration of 0.1 mM was transferred to the assay plate by a Flying Reagent Dispenser. Following Ro20-1724 addition, 23 nL of compound dissolved in DMSO, positive controls or DMSO only was added to the assay plates via Wako pintool station. The assay plates were incubated at room temperature for 10 min. Next, 1 uL of NKH477 at 200nM was added into the plates. After the assay plates were incubated at room temperature for an additional 30 min, 2.5 ul/well of cAMP-d2 and 2.5 ul/well of anti-cAMP-cryptate were added respectively into the assay plates using a Flying Reagent Dispenser. The plates were incubated at room temperature for 1 h. The fluorescence intensity in the plates was measured at 340 nm excitation and 665 & 620 nm emission by an Envision plate reader.
On the % scale 0 is the no-effect control and ±100 the full control effect; potency means the concentration at half of the fitted maximal effect.

| SMILES | activation | Potency |
| --- | --- | --- |
| CC(C)(COCC1CO1)COCC1CO1 (stereo not given) | -3.56% | – |
| Cc1ccccc1OP(=O)(Oc1ccccc1C)Oc1ccccc1C | -3.93% | – |
| C#C[C@]1(O)CC[C@H]2[C@@H]3CCC4=CC(=O)CCC4=C3C=C[C@@]21CC | 3.63% [at 42.5 µM] | – |
| CCCCCCBr | -2.83% | – |
| CC(c1ccc(O)cc1)(c1ccc(O)cc1)c1ccc(O)cc1 | 24.9% | – |
| CC[C@H]1C[C@H]2[C@@H]3CCC4=CC(=O)CC[C@@H]4[C@H]3CC[C@]2(C)[C@H]1O | -4.96% [at 42.5 µM] | – |
| COc1cc(C[C@@H](C)N)c(OC)cc1Br | – | 3.96 µM (active) |
| CCC[CH2][Sn]([CH2]CCC)([O]C(C)=O)[O]C(C)=O | -0.252% | – |
| c1coc(-c2nc3ccccc3[nH]2)c1 | 5.67% | – |
| [Cl][Sb]([Cl])[Cl] | -7.79% | – |
| O.O.O.O=C([O-])[C@H]([O-])[C@@H]([O-])C(=O)[O-].O=C([O-])[C@H]([O-])[C@@H]([O-])C(=O)[O-].[K+].[K+].[Sb+3].[Sb+3] | 0.217% | – |
| CCCCC(CC)COC(=O)OOC(C)(C)C (stereo not given) | 4.58% | – |
| COC1=CC(=O)O[C@@H](CCc2ccccc2)C1 | -5.69% | – |
| CC[N+]1(C)CCCC(OC(=O)C(O)(c2ccccc2)c2ccccc2)C1 (stereo not given) | -9.12% [at 42.5 µM] | – |
| CCOP(=S)(OCC)Oc1cc(-c2ccccc2)on1 | -0.312% | – |
| Oc1cc(Cl)c(Cl)c(Cl)c1Cl | 0.192% | – |
| BrCC(Br)(Br)Br | -0.393% | – |
| COC1=CC(=O)O[C@@H](/C=C/c2ccc3c(c2)OCO3)C1 | -5.57% | – |
| CCC(C)(NC(=O)c1cc(Cl)c(C)c(Cl)c1)C(=O)CCl (stereo not given) | -12% | – |
| CCC1(CCC(C)C)C(=O)NC(=O)NC1=O | 8.52% | – |

| SMILES | activation | Potency |
| --- | --- | --- |
| O=C=Nc1ccc(Cl)cc1 | 0.717% | – |
| O=C(C(Cl)(Cl)Cl)C(Cl)(Cl)Cl | -0.019% | – |
| CC1(C)[C@H](C=C(Cl)Cl)[C@@H]1C(=O)O[C@@H](C#N)c1cccc(Oc2ccccc2)c1 | -0.154% | – |
| II | -6.15% | – |
| CC(C)C(Nc1ccc(C(F)(F)F)cc1Cl)C(=O)OC(C#N)c1cccc(Oc2ccccc2)c1 (stereo not given) | -1.45% | – |
| CCN(CC)CCOC(=O)C(O)(c1ccccc1)c1ccccc1 | 0.883% [at 42.5 µM] | – |
| CCOP(=S)(OCC)SCSCC | -5.75% | – |
| CC(=O)c1cc(C(C)(C)C)cc2c1CCC2(C)C | -8.59% | – |
| O=C(O)CBr | -3.34% | – |
| COP(=S)(NC(C)C)Oc1ccc(C)cc1[N+](=O)[O-] (stereo not given) | 0.44% | – |
| O=C(O)c1cc(I)cc(I)c1I | 10.1% | – |
| CCC(COC(=O)c1cc(OC)c(OC)c(OC)c1)(c1ccccc1)N(C)C (stereo not given) | -2.58% [at 42.5 µM] | – |
| ClC1=C(Cl)C2(Cl)C(CBr)CC1(Cl)C2(Cl)Cl (stereo not given) | – | inactive |
| Cn1cc(C2=C(c3cn(C4CCN(Cc5ccccn5)CC4)c4ccccc34)C(=O)NC2=O)c2ccccc21 | 0.942% [at 42.5 µM] | – |
| CCCCOC(C)=O | 6.1% | – |
| Fc1ccc(C(OCCN2CCN(CCCc3ccccc3)CC2)c2ccc(F)cc2)cc1 | -9.42% [at 42.5 µM] | – |
| CC1Sc2c(C(=O)O)c(=O)c3cc(F)c(N4CCNCC4)cc3n21 (stereo not given) | -11.7% [at 42.5 µM] | – |
| CC(=O)/C=C/c1ccc2c(c1)OCO2 | -0.187% | – |
| COC12CC[C@@]3(C[C@@H]1C(C)(O)C(C)(C)C)[C@H]1Cc4ccc(O)c5c4[C@@]3(CCN1CC1CC1)[C@H]2O5 (stereo not given in full) | -14.7% | – |
| NNCCO | 0.3% | – |
